Assay [1] has as its system TRPC4 beta (transient receptor potential cation channel C4), mouse. Description: TRPC4 cation channel opening, retest – cell-based, Fluo4 calcium, HEK293 TRPC4beta/mu-opioid, duplicates, 10 µM, confirmation (AID 2426;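 active = fluorescence ratio normalized to control raised more than 50% in primary screen plus both repeat runs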). Particulars: Fluo4 calcium fluorescence, at 10 µM; active compounds read high.
In assay [2] the test system is transient receptor potential cation channel C4 beta (TRPC4), mouse. In words: TRPC4 cation channel opening, second retest – cell-based, second round, Fluo4, HEK293 TRPC4beta/mu-opioid, 1 µM, confirmation (AID 2461;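 active = primary screen active and over 50% activation in each of two duplicate runs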). Particulars: Fluo4 calcium fluorescence, at 1 µM; active compounds read high.
The subject of assay [3] is TRPC4 (transient receptor potential cation channel C4 beta), mouse. In words: potentiation of DAMGO EC20 TRPC4 response – cell-based, second round, Fluo-4, HEK293 TRPC4beta/mu-opioid, 1 µM, confirmation (AID 2554). Particulars: DAMGO EC20, Fluo-4 calcium flux, at 1 µM; active compounds read high. In general terms: Calcium assays in cells follow changes in intracellular calcium, usually with a dye or a luminescent sensor.

Assay [4] relates to TRPC4 beta (transient receptor potential cation channel C4), mouse. Description: potentiation of DAMGO EC20 TRPC4 response – cell-based, Fluo-4, HEK293 TRPC4beta/mu-opioid, confirmation (AID 2555;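 active = primary screen hit whose calcium fluorescence ratio, in both repeats, exceeds the weak agonist control mean by 3 SD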). Particulars: DAMGO EC20, Fluo-4 calcium flux, at 10 µM; active compounds read high.
In assay [5] the target is Short transient receptor potential channel 4 (Mus musculus) (UniProt Q9QUQ5). In words: blockers of DAMGO-evoked TRPC4 calcium flux – cell-based, Fluo4, HEK293 TRPC4beta/mu-opioid, confirmation (AID 2636;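 active = calcium signal cut by more than 3 SD below the full-agonist control yet still positive, in both repeats and the earlier primary screen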). Particulars: at 10 µM; active compounds read high.
The target is the same in assay [6]. Description: blockers of DAMGO-evoked TRPC4 calcium flux – cell-based, second round, Fluo4, HEK293 TRPC4beta/mu-opioid, 1 µM, confirmation (AID 2637;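 active = calcium signal ratio cut to more than 3 SD under the fully stimulated control mean yet still positive, in both repeats and the primary screen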). Particulars: at 1 µM; active compounds read high.
Assay [7] has the same target. In words: potentiation of DAMGO-evoked TRPC4 calcium signal – cell-based, HEK293 TRPC4/mu-opioid, Fluo-4 calcium, EC20 DAMGO, dose response (AID 434941;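 active = earlier screen potentiator hit that boosts the TRPC4 ion channel at some dose, with a dose response; inactive = no potentiation, no dose response, or not a prior hit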;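 also: calcium entry triggered by an EC20 dose of DAMGO at the co-expressed mu-opioid receptor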).
Assay [8] has the same target. In words: block of DAMGO-driven TRPC4 calcium entry – cell-based, HEK293 TRPC4/mu-opioid, Fluo-4 calcium, dose response (AID 434942;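 active = primary screen inhibitor hit that blocks the TRPC4 channel at some tested dose, yielding a dose curve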).
Assay [9] addresses Short transient receptor potential channel 6 (Mus musculus) (UniProt Q61143). In words: TRPC6 blockade by TRPC4 inhibitor hits – cell-based, HEK293, membrane potential dye, duplicate, selectivity assay for TRPC4 inhibitor project, confirmation (AID 434948;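 active = active in primary screen and both duplicates, each dropping signal beyond three positive-control SD with fluorescence still positive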). Particulars: HEK293 TRPC6, membrane potential dye fluorescence, at 10 µM, stimulated with maximal-effect acetylcholine; active compounds read high.

Assay [10] shares this target. In words: TRPC6 opening by TRPC4 activator hits – cell-based, HEK293, membrane potential dye, duplicate, selectivity assay for TRPC4 activator project, confirmation (AID 434950;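 active = membrane potential signal rise above negative control mean plus 3 SD in both duplicates, also active in the earlier TRPC4 screen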;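 as to activation: 0% = buffer only wells and 100% = acetylcholine maximal-effect wells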). Particulars: HEK293 TRPC6, membrane potential fluorescence, at 10 µM; activation: active compounds read high; outcome: activation.
For assay [11] the target is unchanged. Description: positive modulators of mouse TRPC6 channel – HEK293 cells, membrane potential dye, duplicate, selectivity assay for TRPC4 potentiator project, confirmation (AID 434952;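 active = compound raising the membrane signal above positive-control mean plus 3 SD in both repeats, and a primary screen hit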). Particulars: HEK293 TRPC6, membrane potential dye fluorescence, at 10 µM, maximal acetylcholine added after compound; active compounds read high.
Assay [12] has as its target Short transient receptor potential channel 4 (Mus musculus) (UniProt Q9QUQ5). In words: calcium flux activators in TRPC4/5HT1a cells, counter-screen for TRPC4 activator project, cell-based, second counter screen, HEK293 TRPC4/5HT1a, Fluo-4 (AID 434977;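 active = calcium signal rise above buffer-control mean plus 5 SD in both duplicates, and also a hit in the primary screen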;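 as to activation: plate controls were assay buffer for no effect and maximal serotonin response for full effect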). Particulars: Fluo-4 calcium flux, at 10 µM; active compounds read high.
Assay [13] is described as follows: serotonin-gated TRPC4 signal block – cell-based, second counter screen, HEK293 TRPC4/5HT1a, Fluo-4, counter-screen for TRPC4 inhibitor project, confirmation (AID 434978;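 active = primary screen active whose calcium signal fell more than 3 SD beyond the full-serotonin control mean in both duplicate plates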;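 also: serotonin given first at submaximal then at maximal dose after compound preincubation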). Particulars: Fluo-4 calcium flux, at 10 µM, serotonin added to trigger calcium flux; active compounds read high. In general terms: Counterscreens check selectivity or assay interference.
In assay [14] the test system is TRPC4 (mouse), co-expressed with 5HT1a in HEK293. Description: enhancement of serotonin-evoked TRPC4 response – cell-based, second counter screen, HEK293 TRPC4/5HT1a, Fluo-4, counter-screen for TRPC4 potentiator project, confirmation (AID 434979;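 active = signal rise over 3 SD above mean of control wells given weak agonist, in both repeats and first screen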). Particulars: Fluo-4 calcium flux, at 10 µM, serotonin added at its EC20 dose; active compounds read high.
The nature of assay [15]: nonspecific calcium rise without TRPC4 – cell-based, HEK293 mu-opioid receptor line, counter-screen for TRPC4 activator project, confirmation (AID 449723;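 active = hit in primary screen, with calcium signal over 5 SD above buffer well mean in both duplicates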;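 also: counter screen cells carry the mu-opioid receptor alone and lack TRPC4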). Particulars: HEK293 mu-opioid cells, Fluo-4 calcium fluorescence, at 10 µM; active compounds read high.
Assay [16] can be described thus: nonspecific potentiation of DAMGO calcium response – cell-based, HEK293 mu-opioid receptor line, counter-screen for TRPC4 allosteric potentiator project, confirmation (AID 449724;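 active = calcium signal rise more than 3 SD above the low-dose agonist control mean, in both duplicate plates and the primary screen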). Particulars: HEK293 mu-opioid receptor cells, Fluo-4 calcium flux, at 10 µM, compound added before EC20 DAMGO stimulus; active compounds read high.
Assay [17] deals with Short transient receptor potential channel 4 (Mus musculus) (UniProt Q9QUQ5). In words: calcium entry via TRPC4 opening agents – cell-based, HEK293 TRPC4/mu-opioid, Fluo-4 calcium, dose response (AID 434937;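 active = primary screen activator hit with a dose response curve and TRPC4 channel activation at any tested dose; inactive = no activation, no dose response, or not a primary hit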).

For some assays here: Measured potencies and affinities stand elsewhere. Active and inactive are the calls of the source.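 The calls were made as follows, unless noted: active = primary screen hit whose fluorescence ratio, in both repeats, exceeds the weak agonist control mean by 3 SD; inactive = the rest.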

Sequence of Short transient receptor potential channel 4 (Mus musculus) (Q9QUQ5 whole entry, looked up): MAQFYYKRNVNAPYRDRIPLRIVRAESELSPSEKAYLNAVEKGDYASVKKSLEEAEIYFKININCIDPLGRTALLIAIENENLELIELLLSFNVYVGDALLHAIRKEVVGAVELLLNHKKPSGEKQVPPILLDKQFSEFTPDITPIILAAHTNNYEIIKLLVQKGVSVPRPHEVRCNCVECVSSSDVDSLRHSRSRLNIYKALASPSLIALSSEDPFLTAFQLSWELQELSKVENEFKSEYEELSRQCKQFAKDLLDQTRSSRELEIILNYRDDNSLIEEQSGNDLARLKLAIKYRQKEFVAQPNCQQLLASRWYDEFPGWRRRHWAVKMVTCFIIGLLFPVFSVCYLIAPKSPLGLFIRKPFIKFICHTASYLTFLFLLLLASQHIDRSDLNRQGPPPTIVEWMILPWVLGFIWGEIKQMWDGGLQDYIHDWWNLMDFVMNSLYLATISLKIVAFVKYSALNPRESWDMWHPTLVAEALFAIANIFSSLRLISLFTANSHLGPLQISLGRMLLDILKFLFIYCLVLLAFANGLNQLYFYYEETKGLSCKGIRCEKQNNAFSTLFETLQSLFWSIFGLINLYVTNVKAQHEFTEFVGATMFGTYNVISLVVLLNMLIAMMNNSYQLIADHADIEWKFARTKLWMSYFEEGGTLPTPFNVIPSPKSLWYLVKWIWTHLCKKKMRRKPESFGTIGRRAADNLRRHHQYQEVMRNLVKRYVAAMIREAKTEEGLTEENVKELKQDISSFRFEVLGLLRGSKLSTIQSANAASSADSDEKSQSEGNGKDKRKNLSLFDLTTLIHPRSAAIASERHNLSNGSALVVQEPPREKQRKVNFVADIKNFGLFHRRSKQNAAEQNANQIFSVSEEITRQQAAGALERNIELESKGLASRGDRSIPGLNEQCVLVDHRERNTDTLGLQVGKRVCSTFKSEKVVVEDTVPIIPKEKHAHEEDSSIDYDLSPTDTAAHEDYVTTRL
Sequence of Short transient receptor potential channel 6 (Mus musculus) (Q61143 whole entry, looked up): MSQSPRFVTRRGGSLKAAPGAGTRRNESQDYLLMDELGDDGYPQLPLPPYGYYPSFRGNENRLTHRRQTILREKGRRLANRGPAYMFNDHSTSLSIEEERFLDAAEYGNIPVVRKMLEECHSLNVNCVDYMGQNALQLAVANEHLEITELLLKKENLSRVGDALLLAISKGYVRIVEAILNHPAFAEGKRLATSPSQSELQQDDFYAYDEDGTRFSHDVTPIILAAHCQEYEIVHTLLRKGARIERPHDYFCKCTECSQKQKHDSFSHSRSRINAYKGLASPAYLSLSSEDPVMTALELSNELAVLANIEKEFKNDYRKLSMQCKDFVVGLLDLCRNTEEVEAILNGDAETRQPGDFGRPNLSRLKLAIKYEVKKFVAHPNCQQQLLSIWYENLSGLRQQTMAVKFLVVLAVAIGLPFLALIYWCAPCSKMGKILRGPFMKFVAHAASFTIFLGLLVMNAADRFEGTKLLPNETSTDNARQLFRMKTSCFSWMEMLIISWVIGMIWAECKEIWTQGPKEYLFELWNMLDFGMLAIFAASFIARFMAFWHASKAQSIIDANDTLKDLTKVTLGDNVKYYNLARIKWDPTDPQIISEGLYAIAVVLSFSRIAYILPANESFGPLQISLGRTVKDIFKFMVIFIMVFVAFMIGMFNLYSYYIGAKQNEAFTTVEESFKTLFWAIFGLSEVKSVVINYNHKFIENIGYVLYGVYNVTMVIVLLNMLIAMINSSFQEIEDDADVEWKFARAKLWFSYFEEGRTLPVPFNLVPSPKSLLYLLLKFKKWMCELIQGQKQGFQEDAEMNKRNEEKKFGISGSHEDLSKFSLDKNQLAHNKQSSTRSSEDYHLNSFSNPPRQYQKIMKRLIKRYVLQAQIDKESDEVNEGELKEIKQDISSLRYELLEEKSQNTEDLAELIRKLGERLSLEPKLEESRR

`COc1ccc(C(=O)NNC(=S)NC(=O)c2cccs2)cc1`: the outcome in assay [1], in [2], in assay [3], in assay [4], in assay [5] and in assay [6] was inactive. The outcome in assay [7], in assay [8], in assay [9], in assay [11], in assay [13] and in assay [14] was inactive. Also, the outcome in assay [15] and in assay [16] was inactive. Moreover, the activation was 41.5% (active) in [10] and 42.7% (active) in [12].

Consider `Cc1cc(OCC(=O)NC2CCCCC2)ccc1Cl`, for which the outcome in assay [1], in assay [2], in assay [3], in [4], in [5] and in assay [6] was inactive. In addition, the outcome in assay [17], in assay [8], in [9], in [10], in [11] and in [12] was inactive. Also, the outcome in [13], in assay [15] and in assay [16] was inactive. Moreover, in assay [14], the potentiation was 97.2% (active).

Take `CC1Cc2ccccc2N1C(=O)CSc1nc2c(c(=O)n(C)c(=O)n2C)n1Cc1ccc(F)cc1` (stereo not drawn): the outcome in [1], in assay [2], in assay [5], in [6], in [17] and in [8] was inactive. In addition, the call in assay [9], in [10], in [11], in assay [12], in [13] and in assay [15] was inactive. For the same molecule, the result in assay [16] was inactive. For the same molecule, the potentiation in [3] is 36% (active); in assay [4], 40% (active); in assay [14], 67.1% (active).

Take `CN(C)CCOc1cc(Cl)cc(Cl)c1`: the result in assay [1], in [2], in [3], in assay [4], in assay [5] and in [6] was inactive. Further, the outcome in assay [17], in [8], in [9], in assay [10], in [11] and in assay [12] was inactive. For the same molecule, the outcome in [13], in [15] and in assay [16] was inactive. In addition, in assay [14], the potentiation was 10.7% (active).

On to `Cc1cccc(Cn2c(N3CCN(c4ccccc4)CC3)nc3c2c(=O)n(C)c(=O)n3C)c1`, for which the outcome in [1], in assay [2], in [3], in assay [5], in assay [6] and in assay [17] was inactive. In addition, the result in assay [8], in [9], in assay [10], in assay [11], in [12] and in assay [13] was inactive. Moreover, the result in assay [15] and in assay [16] was inactive. For the same molecule, the potentiation in assay [4] is 71% (active); in assay [14], 59.2% (active).

On to `Cc1ccc(Cl)cc1N1CCN(C(=O)c2cccc3c(=O)c(C)c(-c4ccccc4)oc23)CC1`, for which the result in assay [1], in [2], in [3], in assay [4], in assay [5] and in [6] was inactive. The outcome in assay [17], in assay [8], in assay [9], in assay [10], in assay [11] and in assay [12] was inactive. Moreover, the result in assay [13], in assay [15] and in [16] was inactive. Further, the potentiation in assay [14] is 21.8% (active).

Regarding `c1ccc(-c2nc(N3CCNCC3)nc3ccccc23)cc1`, the outcome in [1], in [2], in [4], in [5], in [6] and in assay [17] was inactive. The outcome in assay [8], in assay [9], in [10], in [11], in [12] and in [13] was inactive. Besides, the outcome in [14], in [15] and in assay [16] was inactive. The potentiation in assay [3] is 19% (active).

With `O=C(O)CCNc1nc(-c2ccccc2)c2cc(Br)ccc2n1`, the outcome in assay [1], in [2], in assay [4], in [5], in assay [6] and in [17] was inactive. The outcome in [8], in [9], in assay [10], in assay [11], in [12] and in assay [13] was inactive. Further, the result in [15] and in [16] was inactive. Besides, the potentiation in [3] was 11% (active); in [14], 24.1% (active).

The values above are taken from PubChem BioAssay.
